Measurements as given in PubChem BioAssay (NCI).
This is part of a sample that, as a whole, favours compounds with a hit. Of some 83,000 tested, about 20% had one in any assay.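 Values shown are percent growth following 48 h exposure of cells in 96-well plates to a single concentration of compound; below 10 was considered active.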 Values without a mark were called inactive. Activity calls are given as the source filed them.

Legend:
Assay in all cases: NCI-60 one-dose screen, 48 h (100 = growth as untreated, 0 = no growth, -100 = all killed)
Conditions in all cases: 10 µM unless noted
SR leukemia = test system: SR leukemia
OVCAR-8 ovarian = test system: OVCAR-8 ovarian
OVCAR-5 ovarian = test system: OVCAR-5 ovarian
OVCAR-4 ovarian = test system: OVCAR-4 ovarian
SK-OV-3 ovarian = test system: SK-OV-3 ovarian
IGROV1 ovarian = test system: IGROV1 ovarian
OVCAR-3 ovarian = test system: OVCAR-3 ovarian
NCI/ADR-RES ovarian = test system: NCI/ADR-RES ovarian
T-47D breast = test system: T-47D breast
MDA-MB-435 melanoma = test system: MDA-MB-435 melanoma
SW-620 colon = test system: SW-620 colon
MCF7 breast = test system: MCF7 breast
HCT-116 colon = test system: HCT-116 colon
HCC-2998 colon = test system: HCC-2998 colon
KM12 colon = test system: KM12 colon
HS 578T breast = test system: HS 578T breast
BT-549 breast = test system: BT-549 breast

Structure (SMILES) | growth (SR leukemia) | growth (OVCAR-8 ovarian) [%] | growth (OVCAR-5 ovarian) [%] | growth (OVCAR-4 ovarian) [%] | growth (SK-OV-3 ovarian) [%] | growth (IGROV1 ovarian) [%] | growth (OVCAR-3 ovarian) [%] | growth (NCI/ADR-RES ovarian) | growth (T-47D breast) [%] | growth (MDA-MB-435 melanoma) [%] | growth (SW-620 colon) | growth (MCF7 breast) [%] | growth (HCT-116 colon) [%] | growth (HCC-2998 colon) | growth (KM12 colon) [%] | growth (HS 578T breast) [%] | growth (BT-549 breast) [%]
Cn1cnc2c(N3CCN(C(=O)OCc4ccc5c(Cl)cc(Cl)c(O)c5n4)CC3)nc(Cl)nc21 | 74.1% | 51.3 | 90.5 | 32.7 | 97.6 | 66 | 66.8 | 35.3% | 61 | 67.5 | 85.9% | 73 | 53.1 | 94.1% | 56.9 | – | –
Cc1ccc(C(=O)NCCCNc2nccc(-n3ccc4cccnc43)n2)cc1 | 92.7% | 100 | 89.8 | 96.3 | 106 | 88.6 | 105 | 92.3% | 90.6 | 104 | 109% | 103 | 93.7 | 109% | 103 | 101 | –
O=C(NCCNc1nccc(-n2ccc3cccnc32)n1)c1ccc(C(F)(F)F)cc1 | 105% | 103 | 106 | 100 | 99.7 | 103 | 109 | 105% | 102 | 99.9 | 103% | 95.6 | 100 | 120% | 100 | 106 | –
COc1ccc(/C=C2/C(=O)NC(SCC(=O)N3CCN(c4cc5c(cc4F)c(=O)c(C(=O)O)cn5C4CC4)CC3)=NC2N)cc1OC (centres undefined) | 108% | 106 | 104 | 107 | 121 | 107 | 107 | 104% | 110 | 104 | 105% | 98 | 105 | 99.7% | – | 105 | –
O=[N+]([O-])c1ccc(/C=C/C2(CCl)OCCO2)cc1 | 1.55% (active) | 82.4 | 111 | 102 | 103 | – | 112 | 98.8% | 95.1 | – | 86.5% | 106 | 61.3 | 98.5% | 104 | 109 | –
Cc1nc2ncccc2nc1Nc1ccc(S(=O)(=O)Nc2ccccn2)cc1 | 92.2% | 93.6 | 103 | 102 | 89.1 | 72.6 | – | 98.2% | 91.2 | 109 | 102% | 92.7 | 92 | 99.5% | 97.8 | 92.9 | 83.3
CC(C)(C)N1CCC1C(N)=O (centres undefined) | 115% | 102 | 48.7 | 104 | 104 | 265 | 105 | -4.51% (active) | 99.5 | 103 | 97.7% | 104 | 77.4 | 47% | 99.2 | 111 | –
O=C(NCCCNc1nccc(-n2ccc3cccnc32)n1)c1c(F)cccc1F | 99.2% | 107 | 98.9 | 94.9 | 116 | 97.6 | 109 | 99.4% | 97.1 | 105 | 107% | 88.4 | 101 | 104% | 106 | 103 | –
CC(C)(C)n1cc(-c2ccnc(NCCCNS(=O)(=O)c3ccc(F)cc3)c2)c(-c2cccc(O)c2)n1 | 13.8% | 51.5 | 65 | 53.9 | 83.8 | 51.1 | 56.1 | 53% | 31.2 | 58.6 | 8.4% (active) | 16.7 | – | 9.22% (active) | 28.2 | 52.4 | –
